CHT PAM – allosteric activators of human choline transporter CHT; Q9GZV3; B-score at 10 µM; CHT-expressing cells, membrane potential dye, choline EC20; hits give high values; LV-AA mutant CHT in HEK293 cells; actives 0.49% (n = 310,000);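 active = initial fluorescence not abnormally high and integrated response B-score, plate-corrected, over 3 SD above library mean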
ANO1 block – blocks the mouse calcium-activated chloride channel TMEM16A. Q8BHY3. HEK293 TMEM16A/YFP iodide influx fluorescence, ionomycin. normalized B-score (activity score, 25-100; higher = stronger inhibition) at 10 µM. actives 1.2% (n = 310,000). AID 588511;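 active = ratio plate-corrected score three or more library SD toward inhibition, starting fluorescence score within five deviations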;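 note: score derived from kinetic fluorescence span divided by baseline fluorescence per well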
Target sequence (Q8BHY3 whole entry, looked up): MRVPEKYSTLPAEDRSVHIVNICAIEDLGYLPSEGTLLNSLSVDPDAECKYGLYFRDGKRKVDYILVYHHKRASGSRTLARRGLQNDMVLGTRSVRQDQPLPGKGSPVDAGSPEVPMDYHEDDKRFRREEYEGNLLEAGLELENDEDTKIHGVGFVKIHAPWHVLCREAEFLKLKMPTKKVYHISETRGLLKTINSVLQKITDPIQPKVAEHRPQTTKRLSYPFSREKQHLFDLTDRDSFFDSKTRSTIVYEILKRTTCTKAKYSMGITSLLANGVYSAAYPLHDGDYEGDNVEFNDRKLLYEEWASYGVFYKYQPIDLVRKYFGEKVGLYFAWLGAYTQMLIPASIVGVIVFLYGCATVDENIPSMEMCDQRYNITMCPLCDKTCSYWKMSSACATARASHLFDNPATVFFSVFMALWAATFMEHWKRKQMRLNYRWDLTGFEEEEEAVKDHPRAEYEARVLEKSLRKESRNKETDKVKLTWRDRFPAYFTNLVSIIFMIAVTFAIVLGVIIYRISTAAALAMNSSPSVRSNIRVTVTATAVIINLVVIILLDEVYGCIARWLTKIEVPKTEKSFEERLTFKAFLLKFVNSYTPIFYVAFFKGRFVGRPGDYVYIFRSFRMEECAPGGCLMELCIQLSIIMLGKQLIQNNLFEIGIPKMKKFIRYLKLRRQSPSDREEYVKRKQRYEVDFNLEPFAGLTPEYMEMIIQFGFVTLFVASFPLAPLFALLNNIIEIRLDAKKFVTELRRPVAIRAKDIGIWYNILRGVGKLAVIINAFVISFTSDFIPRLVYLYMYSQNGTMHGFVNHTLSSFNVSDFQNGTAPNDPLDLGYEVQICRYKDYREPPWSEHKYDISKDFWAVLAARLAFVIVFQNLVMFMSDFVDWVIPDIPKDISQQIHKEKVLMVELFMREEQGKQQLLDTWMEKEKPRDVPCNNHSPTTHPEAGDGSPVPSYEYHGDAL
Kir21 inh – blocks the mouse Kir2.1 inward-rectifier potassium channel. AID 1672. P35561. actives 0.85% (n = 310,000). B-score at 10 µM. HEK293-Kir2.1, FluxOR thallium flux fluorescence; hits give low values;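 active = fluorescence ratio B-score at or below minus 3 SD of library scores, with starting-brightness B-score within 2 SD, cut at about -4.2 in these data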;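 note: channel flux triggered by added potassium and thallium sulfate stimulus; B-score of peak minus minimum fluorescence over baseline after thallium stimulus; more negative B-score means stronger Kir2.1 block with less thallium influx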
TMEM16A act – mouse TMEM16A channel activation, primary screen. Q8BHY3. HEK293 TMEM16A/YFP-H148Q/I152L, iodide quench fluorescence; hits give low values. B-score at 10 µM. actives 0.3% (n = 340,000);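 active = fluorescence-ratio B-score plate-corrected deviation score at least 3 library SD below zero, with starting fluorescence score within 5 deviations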;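 note: channel opened by trigger with iodide after compound preincubation; score built on the fluorescence ratio of max minus min over baseline; more negative score means more quench and so TMEM16A activation or potentiation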
CHT block – human CHT choline transport inhibition; Q9GZV3; CHT-expressing cells, membrane potential dye, choline response; hits give low values; B-score at 10 µM; actives 0.86% (n = 310,000); AID 488975;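 active = B-score over 3 SD under the library average, and starting fluorescence ratio not unusually high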;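 note: choline stimulus applied at its EC90 after an EC20 pre-addition; B-score computed on integrated fluorescence ratio after choline addition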
GPR7 antagonist – antagonists of human GPR7 (neuropeptides B/W receptor 1); P48145; GPR7-expressing cells, fluorescence antagonist assay; inhibition, % at 4.4 µM; actives 1.1% (n = 290,000); AID 1861; in the data active = inhibition above about 16%, passing the limit was not always enough;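 note: cells stimulated with the agonist NPW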
Of the large screens only hits and unclear results are named; the others gave an inactive call. Compounds with a hit are over-represented: about 3.7% of the library has one in this group of screens.

N#CC(c1ccccc1)C1CCN(Cc2ccccc2)CC1 (stereo not drawn)	Kir21 inh -5.2
CC(=O)NC(=S)c1c(N)n(Cc2ccccc2)c(=O)n(C)c1=O	GPR7 antagonist 21 (no result: TMEM16A act)
CCC(C(=O)OC(C)C(=O)Nc1ccc(Cl)cn1)c1ccccc1 (stereo not drawn)	Kir21 inh -5.77
CCC(C(=O)OCC(=O)NC(=O)c1ccccc1OC)c1ccccc1 (stereo not drawn)	Kir21 inh -8.06 (no result: GPR7 antagonist)
CC(C)C[C@H]1CN=C(Nc2ccccc2)N1CCC1CCCCC1	none
CC(C)(CO)NC(=S)NCc1ccco1	none
COc1ccc(Cc2n[nH]c(=S)n2Cc2ccccc2)cc1Cl	Kir21 inh -4.98
CC(=O)N(Cc1c(C)nn(-c2ccccc2)c1Cl)c1ccc(Cl)cc1	Kir21 inh -5.06
Cc1ccc(S(=O)(=O)N(CC2CO2)c2cccc([N+](=O)[O-])c2)cc1 (stereo not drawn)	Kir21 inh -4.94
CSCCC(NS(=O)(=O)c1cccc(C(F)(F)F)c1)C(=O)Nc1ccccc1N1CCCC1 (stereo not drawn)	none (no result: GPR7 antagonist)
CC(C)Cc1cc(CN2CCC(CO)(Cc3ccccc3)CC2)[nH]n1	none
Brc1ccccc1OCCOCCOc1cccc2cccnc12	Kir21 inh -4.5
COc1ccc(-c2cc3ccccc3n2CC(O)CNC(CO)(CO)CO)cc1 (stereo not drawn)	GPR7 antagonist 15
COc1ccccc1NS(=O)(=O)c1cc(N)ccc1N1CCOCC1	none (no result: CHT PAM, ANO1 block, Kir21 inh, CHT block, GPR7 antagonist)
C/C(=N/OC(=O)c1ccc(C)cc1)c1cccs1	none
O=C(Nc1ccccc1)C1CC(=O)N(C2CCCCC2)C1 (stereo not drawn)	TMEM16A act -7.73
COc1cc(CNCCO)cc(Cl)c1OCc1ccccc1Cl	Kir21 inh -7
N#Cc1ccc(CSCC(=O)O)cc1	none
CCC(=O)N(CCC(Cc1ccccc1)c1ccco1)Cc1ccco1 (stereo not drawn)	Kir21 inh -12
COc1ccccc1C(=O)NCc1n[nH]c(=S)n1Cc1ccccc1	none
Cc1cccc(OCc2ccccc2)n1	none (no result: CHT PAM, ANO1 block, Kir21 inh, CHT block, GPR7 antagonist)
O=C(Nc1ccc2c(c1)CCC2)c1cc2ccccc2o1	TMEM16A act -5.7
O=C(O)c1ccc(N=N/C(=N\Nc2ccc(C(=O)O)cc2)c2ccccc2)cc1	none (no result: GPR7 antagonist)
CCOC(=O)c1nn(-c2ccccc2)c(C#N)c1NC(=O)c1nn(CC)cc1Br	none
CCOC(=O)N1CCN(C2=Nc3cccc4cccc2c34)CC1	CHT block -7.09
Cc1nn(-c2ccccc2)c(Cl)c1C(=O)N1CCN(c2ncnc3c2cnn3-c2ccccc2)CC1	ANO1 block 25
COc1ccc(C2C(C#N)=C(N)Oc3cc(N)ccc32)cc1 (stereo not drawn)	none
Cc1cc(=O)n2nc(N3CCC(C(=O)NCCc4ccc(Cl)cc4)CC3)sc2n1	none
Cc1ccc(NC(=O)CN2C(=O)NC3(CCCCCCC3)C2=O)cc1C	none (no result: CHT PAM, ANO1 block, Kir21 inh, CHT block, GPR7 antagonist)
CN(C)c1c([N+](=O)[O-])ncn1C	TMEM16A act -9.6

Screens deposited in PubChem BioAssay by several laboratories.
